This note sets out measurements from PubChem BioAssay (NCATS).

Each structure is given as a SMILES string. Results filed as inconclusive are left out. Where a call stands in place of a potency, no number is given. Calls of active or inactive are those of the source. The call rests on the fitted dose curve; in most records, active means well fitted inhibition curve with a large enough effect; inconclusive means small, poorly fitted or top-dose-only effect, or effect the other way; inactive means flat fitted curve, though single readings scatter.

Chain of ATP-dependent 6-phosphofructokinase (Trypanosoma brucei brucei) (O15648 whole entry, looked up): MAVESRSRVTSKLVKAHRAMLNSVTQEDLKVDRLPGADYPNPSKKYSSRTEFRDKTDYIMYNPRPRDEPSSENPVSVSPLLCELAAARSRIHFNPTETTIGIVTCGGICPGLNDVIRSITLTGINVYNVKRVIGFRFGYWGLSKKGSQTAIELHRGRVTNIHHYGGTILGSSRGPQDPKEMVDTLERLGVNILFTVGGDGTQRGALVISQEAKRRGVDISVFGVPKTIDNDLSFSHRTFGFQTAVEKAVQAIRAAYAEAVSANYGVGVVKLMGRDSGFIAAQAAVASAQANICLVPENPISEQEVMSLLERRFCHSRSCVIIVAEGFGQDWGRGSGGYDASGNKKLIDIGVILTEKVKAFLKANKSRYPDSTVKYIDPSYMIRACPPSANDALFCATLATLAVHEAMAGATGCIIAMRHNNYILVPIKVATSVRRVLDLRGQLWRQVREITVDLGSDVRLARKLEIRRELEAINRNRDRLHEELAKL

The assay deals with ATP-dependent 6-phosphofructokinase (Trypanosoma brucei brucei) (UniProt O15648). Kind of assay: qHTS Assay to Find Inhibitors of T. brucei phosphofructokinase: hit validation (AID 492961).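 Further: luminescence reports ADP formed as PFK phosphorylates fructose-6-phosphate with ATP.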 As to conditions: T. brucei PFK, ADP-Glo luminescence; series mostly up to 51.4 µM. The text has this:
NIH Molecular Libraries Probe Production Network [MLPCN] NIH Chemical Genomics Center [NCGC] Grant: 1 R03 MH092153-01 PI Name: Malcolm Walkinshaw, University of Edinburgh NCGC Assay Overview: Various species of the protozoan family Trypanosomatidae are responsible for a range of serious human diseases in tropical and subtropical areas of the world. […] Many of the disorders caused by trypanosomatids are fatal if left untreated, but most currently used drugs are inefficient and toxic. […] Oxidative metabolism involving the mitochondrial tricarboxylic acid cycle and oxidative phosphorylation are repressed in these parasites, and recent RNA interference (RNAi) experiments have shown that even partial depletion of certain individual glycolytic enzymes can lead to the death of cultured parasites. One such glycolytic enzyme, phosphofructokinase (PFK), catalyzes the formation of fructose-1,6-bisphosphate (F1,6BP) and ADP from fructose-6-phosphate (F6P) and ATP, and in many metabolic circumstances makes an important contribution to the control of flux through the glycolytic pathway. As a specific glycolytic target, PFK is particularly attractive as it catalyzes the first irreversible step in glycolysis, and structural and kinetic studies have shown very substantial and essential differences from corresponding host enzymes, allowing for the discovery of parasite-selective inhibitors. The goal of this screen is to find small-molecule inhibitors of T. brucei PFK using a biochemical assay that measures PFK activity as a function of ADP production. A luminescence-based assay for T. brucei PFK activity has been developed which uses luciferase to detect production of ADP. Traditional luciferase-based nucleotide detection reagents rely on ATP production as a direct substrate for the luciferase reaction; however, PFK catalyzes the transfer of a phosphate from ATP to F6P, resulting in the net depletion of ATP. To directly measure the ADP product of the PFK reaction, we used the ADP-Glo detection kit (Promega), which utilizes two separate reactions to 1) deplete all remaining uncatalyzed ATP and 2) convert all remaining ADP to ATP, which is then detected through a traditional luciferase-coupled reaction. Compounds were screened as a concentration-titration series that ranged from 57 uM to 0.7 nM.
NCGC Assay Protocol Summary: Substrate buffer was dispensed into white, solid 1536-well plates at 3uL/well in 0.1M triethanolamine (TEA) buffer, pH 8.0, containing final concentrations of 5 mM MgCl2, 0.01% Tween20, 0.5 mM fructose-6-phosphate (F6P) and 0.1mM ATP. Then, 23 nL of compounds or DMSO were delivered to each well using a pin tool. One uL T. brucei PFK (0.1M TEA, 0.01% Tween20, 0.1% bovine serum albumin (BSA) and 1.25nM PFK, final concentrations) was then dispensed, and plates were incubated at room temperature for 45 min. The luminescent detection reagent, ADP-Glo (Promega), was then added in two steps: the first reagent, ADP-Glo (which converts remaining uncatalyzed ATP), was added at 2.5uL/well and incubated for ten minutes at room temperature, and the second component, Kinase Detection reagent (which converts ADP to ATP as a substrate for luciferase-based luminescence), was added immediately after at 5uL/well, followed by one final ten minute room temperature incubation. The plates were measured on a ViewLux plate reader for luminescent signal using a clear filter with a one second exposure. The %Activity was determined from the corrected luminescence values. As no specific T. brucei PFK inhibitors have been identified in the literature, 1x (1.25nM) and 0x PFK enzyme controls (untreated) were included to normalize %Activity of identified inhibitors; 0x enzyme values corresponded to 100%Activity (full inhibition), while 1x PFK enzyme values were used to normalize 0%Activity (no inhibition). Concentration-response curves were fitted to the signals arising from the resulting luminescence. […]
(In qHTS, concentration-response curves come from the screen itself.)
For the molecule `C#CCN(C)Cc1ccccc1`, the Potency entry is “inactive”.

For `COc1ccc(S(=O)(=O)Nc2nnc(CC(C)C)s2)cc1`, the Potency entry was “inactive”.

As for `CC(=O)Oc1ccc(C2(c3ccc(OC(C)=O)cc3)C(=O)Nc3ccccc32)cc1`, the Potency entry is “inactive”.

`CCn1cc(C(=O)O)c(=O)c2cnc(N3CCNCC3)nc21`: the Potency entry is “inactive”.

As to `COc1ccc2c(c1)C(=O)N(CCc1ccc(S(=O)(=O)NC(=O)NC3CCCCC3)cc1)C(=O)C2(C)C`, the Potency result was “inactive”.

On to `Cc1c(O)cccc1C(=O)N[C@@H](CSc1ccccc1)[C@H](O)CN1C[C@H]2CCCC[C@H]2C[C@H]1C(=O)NC(C)(C)C`, for which the Potency result is “inactive”.

As to `O=C1NS(=O)(=O)c2ccccc21`, the Potency result is “inactive”.

For the molecule `CC(O)CN(CCN(CC(C)O)CC(C)O)CC(C)O` (stereo not given), the Potency result is “inactive”.

Regarding `O=C(O)c1ccccc1O`, the Potency entry is “inactive”.

As for `OCCN1CCN(CCCN2c3ccccc3Sc3ccc(Cl)cc32)CC1`, the Potency entry is “inactive”.

Consider `CCCCN(CCCC)CC(O)c1cc(Cl)cc2c1-c1ccc(Cl)cc1/C2=C/c1ccc(Cl)cc1` (stereo not given), for which the Potency entry was “inactive”.

`Cc1cc2c(cc1S(N)(=O)=O)S(=O)(=O)CCC2`: the Potency result is “inactive”.

In the case of `COc1ccc2[nH]c(S(=O)Cc3ncc(C)c(OC)c3C)nc2n1` (stereo not given), the Potency result was “inactive”.

As to `CC1(C)[C@@H]2CC[C@@]1(C)C(=O)C2`, the Potency entry is “inactive”.

For the molecule `Cc1cccc(C)c1NC(=O)CN(CC(=O)O)CC(=O)O`, the Potency entry is “inactive”.

In the case of `CC[C@@]1(c2ccccc2)NC(=O)N(C)C1=O`, the Potency result was “inactive”.

On to `Cn1cc[nH]c1=S`, for which the Potency entry was “inactive”.

As to `Cc1cc(C(C#N)c2ccc(Cl)cc2)c(Cl)cc1NC(=O)c1cc(I)cc(I)c1O` (stereo not given), the Potency result was “inactive”.

Turning to `CC(O)COc1ccccc1` (stereo not given), the Potency entry is “inactive”.

With `O=Cc1ccccc1C=O`, the Potency entry is “inactive”.

With `Oc1cn2c(n1)Nc1ccc(Cl)c(Cl)c1C2`, the Potency result is “inactive”.

Regarding `NCCNCCNCCN`, the Potency entry is “inactive”.

`NS(=O)(=O)c1cc2c(cc1Cl)NC(CSCc1ccccc1)=NS2(=O)=O`: the Potency result was “inactive”.

Regarding `CCCCN1CCCC[C@H]1C(=O)Nc1c(C)cccc1C`, the Potency result is “inactive”.

Take `CNC(=O)Oc1ccc2c(c1)[C@]1(C)CCN(C)[C@@H]1N2C`: the Potency result was “inactive”.

`Cc1ncc(COP(=O)(O)O)c(C=O)c1O`: the Potency result was “inactive”.

As for `CC(=O)CCC(=O)O`, the Potency entry was “inactive”.

As for `CCOc1nc2cccc(C(=O)O)c2n1Cc1ccc(-c2ccccc2-c2nn[nH]n2)cc1`, the Potency result is “inactive”.

For the molecule `Cc1ccc2nc(N)[nH]c(=O)c2c1Sc1ccncc1`, the Potency entry is “inactive”.

As to `O=c1cc[nH]c(=S)[nH]1`, the Potency result was “inactive”.

Consider `O=C(O)CC(O)C(=O)O` (stereo not given), for which the Potency result is “inactive”.

Regarding `CCOC(=O)c1ccc(O)cc1`, the Potency result is “inactive”.

On to `CCOC(=O)[C@H](CCc1ccccc1)N[C@@H](C)C(=O)N1C(=O)N(C)C[C@H]1C(=O)O`, for which the Potency entry was “inactive”.

Regarding `Oc1cccc(O)c1`, the Potency result is “inactive”.

Consider `CCN(CC)CCNC(C(=O)OCCC(C)C)c1ccccc1` (stereo not given), for which the Potency result was “inactive”.

For the molecule `CN(C)CCN(Cc1ccccc1)c1ccccn1`, the Potency entry is “inactive”.

For `O=C1c2c(O)cccc2Cc2cccc(O)c21`, the Potency entry was “inactive”.

For the molecule `CCC(=O)Nc1ccc(O)cc1`, the Potency result is “inactive”.

For `CC(C)(C)C(=O)NCCCC(=O)O`, the Potency result is “inactive”.

On to `CCOc1ccc2ccccc2c1C(=O)N[C@@H]1C(=O)N2[C@@H]1SC(C)(C)[C@@H]2C(=O)O`, for which the Potency entry is “inactive”.
